The values that follow come from the antibiotic and cytotoxicity screens of Wong et al. (2023).

The whole screen tested about 39,000 compounds, of which about 1,500 (3.8%) were called active. Many of the other results were omitted from the sample, so actives are more common in it than they were.

The test system of this assay is HSkMC (human skeletal muscle cells). The experiment in a line: cytotoxicity call (relative viability < 0.9). Conditions: 10 µM.
In the case of `O=C(C[C@@H]1C[C@H]2c3cc(NS(=O)(=O)c4ccc(F)cc4)ccc3O[C@H]2[C@H](CO)O1)NCc1ccccn1`, the cytotoxicity call was “inactive”.
Under `C[C@H](CO)N1C[C@H](C)[C@H](CN(C)Cc2ccc(C(F)(F)F)cc2)Oc2c(NC(=O)c3ccc(-c4nccs4)cc3)cccc2C1=O` stands “inactive”; under `C=CCN1C(=O)[C@@]2(O[C@@H](CCO)[C@H]([Si](C)(C)F)[C@H]2C)c2cc(N3C(=O)c4cccc5cccc3c45)ccc21`, “inactive”; under `C[C@H]1CN([C@@H](C)CO)C(=O)c2cc(NC(=O)C3CCCCC3)ccc2O[C@@H]1CN(C)Cc1ccc(-c2ccccc2)cc1`, “inactive”.
Under `C[C@H]1COC(=O)[C@H](NC(=O)OCC2c3ccccc3-c3ccccc32)CC=CC[C@@H](CC(=O)NCCO)C(=O)N1` stands “inactive”; under `C[C@H](CO)N1C[C@H](C)[C@@H](CN(C)C(=O)c2ccccc2)OCCCC[C@H](C)Oc2ccc(NC(=O)NC3CCCCC3)cc2C1=O`, “inactive”.
Next, `COc1ccc(CN(C)C[C@H]2OCCCC[C@H](C)Oc3ccc(NC(=O)Nc4ccc5c(c4)OCO5)cc3C(=O)N([C@@H](C)CO)C[C@H]2C)cc1`: “inactive”.
With `C[C@@H]1CCCCO[C@@H](CN(C)C(=O)Cc2ccccc2)[C@@H](C)CN([C@@H](C)CO)C(=O)c2cc(NS(=O)(=O)c3ccc(Cl)cc3)ccc2O1`, the cytotoxicity call is “inactive”.
Under `Cc1ccccc1-c1ccc2c(c1)O[C@@H](CN(C)C(=O)Nc1ccc(C(F)(F)F)cc1)[C@@H](C)CN([C@@H](C)CO)S2(=O)=O` stands “active”; under `COc1ccc(NC(=O)N(C)C[C@H]2OCCCC[C@@H](C)Oc3ccc(NC(=O)c4ccccc4)cc3C(=O)N([C@H](C)CO)C[C@@H]2C)cc1`, “inactive”.
Under `CCN1C(C)(C)CC(Oc2ccc(C(=O)Nc3ccc(NC(=O)Nc4cc(C(C)(C)C)on4)cc3)nc2)CC1(C)C` stands “active”; under `CC(C)NC(=O)Nc1ccc2c(c1)C(=O)N([C@H](C)CO)C[C@@H](C)[C@@H](CN(C)Cc1ccc3c(c1)OCO3)O2`, “inactive”; under `C[C@H]1CN([C@@H](C)CO)C(=O)Cc2cc(NC(=O)Nc3ccc(C(F)(F)F)cc3)ccc2O[C@@H]1CN(C)S(=O)(=O)c1ccc(Cl)cc1`, “inactive”.
As for `CN1CCN(C(=O)C[C@H]2C=C[C@H](NC(=O)Cc3ccccn3)[C@H](CO)O2)CC1`, the cytotoxicity call is “inactive”.
Under `C[C@H](CO)N1C[C@H](C)[C@H](CN(C)CC2CCCCC2)OCCCC[C@H](C)Oc2ccc(NS(=O)(=O)c3ccc(Cl)cc3)cc2C1=O` stands “inactive”.
Next, `CCS(=O)(=O)N[C@H]1C=C[C@@H](CC(=O)NCc2ccc(Cl)cc2)O[C@@H]1CO`: “inactive”.
For the compound `Cc1ccc(S(=O)(=O)N(C)C[C@@H]2Oc3cc(C#Cc4ccncc4)ccc3S(=O)(=O)N([C@@H](C)CO)C[C@@H]2C)cc1`, the cytotoxicity call was “inactive”.
Under `C[C@H]1CN([C@@H](C)CO)C(=O)Cc2cc(NC(=O)Nc3ccc(Cl)c(Cl)c3)ccc2O[C@H]1CN(C)S(=O)(=O)c1ccc(Cl)cc1` stands “active”; under `C[C@@H]1CCCCO[C@H](CN(C)C(=O)Nc2cccc3ccccc23)[C@@H](C)CN([C@@H](C)CO)C(=O)c2cc(NC(=O)Nc3ccc(C(F)(F)F)cc3)ccc2O1`, “inactive”; under `Cc1ccc(S(=O)(=O)N(C)C[C@@H]2Oc3ccc(NS(=O)(=O)c4c(C)noc4C)cc3CC(=O)N([C@H](C)CO)C[C@H]2C)cc1`, “inactive”.
Under `C[C@H]1CCCCO[C@H](CN(C)C(=O)Nc2ccc3c(c2)OCO3)[C@@H](C)CN([C@@H](C)CO)C(=O)c2cc(NS(=O)(=O)c3ccccc3)ccc2O1` stands “inactive”; under `C[C@H](CO)N1C[C@H](C)[C@@H](CN(C)Cc2ccccc2)Oc2ccc(NC(=O)Nc3ccc(C(F)(F)F)cc3)cc2CC1=O`, “active”.
Next, `C[C@@H]1CN([C@H](C)CO)C(=O)c2cc(NC(=O)Nc3ccccc3)ccc2O[C@H]1CN(C)C(=O)Nc1cccc2ccccc12`: “inactive”.
Take `O=C(CCCCCNC(=O)OCc1ccc(CO[C@H]2C[C@@H](c3csc4ccccc34)C=C(C(=O)N3CCN(Cc4ccccc4)CC3)O2)cc1)NO`: the cytotoxicity call is “inactive”.
Under `C[C@H](CO)N1C[C@H](C)[C@H](CN(C)C(=O)NC2CCCCC2)Oc2cc(-c3cccnc3)ccc2S1(=O)=O` stands “inactive”; under `C[C@@H]1CN([C@H](C)CO)C(=O)c2cc(NC(=O)Nc3ccc(C(F)(F)F)cc3)ccc2O[C@@H](C)CCCCO[C@@H]1CN(C)C(=O)Cc1ccccc1`, “active”; under `CC(C)NC(=O)N(C)C[C@@H]1OCc2cnnn2CCCC(=O)N([C@@H](C)CO)C[C@@H]1C`, “inactive”.
Next, `COc1ccc(S(=O)(=O)N[C@H]2C=C[C@H](CC(=O)NCCc3ccncc3)O[C@H]2CO)cc1`: “inactive”; `C[C@@H]1CN([C@H](C)CO)C(=O)Cc2cc(NS(C)(=O)=O)ccc2O[C@@H]1CN(C)C(=O)Nc1ccc(F)cc1`: “inactive”; `CC(=O)O[C@H]1C[C@@]2(C)[C@@H](C[C@@H](O)[C@@H]3[C@@]4(C)CC[C@@H](O)[C@@H](C)[C@@H]4CC[C@@]32C)/C1=C(/CCC=C(C)C)C(=O)O`: “inactive”.
Next, `CC(=O)NCC(=O)N1CCC2(CC1)CN(c1cnn(C)c1)C(=O)CO2`: “inactive”; `COc1ccc(S(=O)(=O)N(C)C[C@@H]2Oc3ccc(NC(=O)CCCN(C)C)cc3C(=O)N([C@H](C)CO)C[C@@H]2C)cc1`: “inactive”.
As for `COc1ccc(S(=O)(=O)Nc2ccc3c(c2)C(=O)N([C@H](C)CO)C[C@H](C)[C@@H](CN(C)Cc2ccc(C(=O)O)cc2)OCCCC[C@H](C)O3)cc1`, the cytotoxicity call was “inactive”.
Under `C[C@H](CO)N1C[C@H](C)[C@H](CN(C)C(=O)C2CCC2)Oc2cc(C#Cc3ccncc3)ccc2S1(=O)=O` stands “inactive”; under `C[C@@H]1CN([C@H](C)CO)C(=O)c2cccc(NS(=O)(=O)c3ccc(F)cc3)c2O[C@@H]1CN(C)C(=O)Nc1cccc2ccccc12`, “inactive”.
Next, `Cc1noc(C)c1NC(=O)Nc1ccc2c(c1)C(=O)N([C@@H](C)CO)C[C@H](C)[C@H](CN(C)C(=O)Nc1ccc(C(F)(F)F)cc1)OCCCC[C@H](C)O2`: “inactive”; `C[C@H]1CN([C@@H](C)CO)C(=O)c2cc(C#CC3(O)CCCC3)cnc2O[C@H]1CN(C)C(=O)C1CCCCC1`: “inactive”.
Next, `C[C@@H]1CN([C@@H](C)CO)C(=O)c2cccc(NC(=O)Nc3ccc(C(F)(F)F)cc3)c2O[C@H]1CN(C)Cc1ccc2c(c1)OCO2`: “active”; `C[C@@H]1CCCCO[C@H](CN(C)S(=O)(=O)c2ccc(F)cc2)[C@H](C)CN([C@@H](C)CO)C(=O)c2cc(NS(=O)(=O)c3ccc(Cl)cc3)ccc2O1`: “inactive”; `C[C@@H]1CN([C@H](C)CO)C(=O)c2cc(NC(=O)Nc3ccc(C(F)(F)F)cc3)ccc2O[C@@H](C)CCCCO[C@@H]1CN(C)Cc1ccc2c(c1)OCO2`: “active”.
`O=C(Nc1ccc(F)cc1)N[C@@H]1C[C@@H]2O[C@@H](CO)CC[C@@H]2O[C@@H]1CCc1ccc(-c2ccccc2)cc1`: the cytotoxicity call was “inactive”.
Next, `C[C@H](CO)N1C[C@H](C)[C@H](CN(C)CC2CC2)Oc2ccc(NC(=O)CCN3CCOCC3)cc2CC1=O`: “inactive”.
